Inconclusive results are not listed. Activity calls are given as the source filed them. Unless noted, how the calls were made is not given here.
Columns and labels:
[1] = rapamycin-like changes in RPL19A-GFP expression – cell-based, S. cerevisiae, multiplex flow cytometry, primary screen (AID 1862; in the data active means percent of DMSO control GFP below about 86%;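 further: lower values mimic rapamycin by blocking the RPL19A rise seen in DMSO cells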); conditions: S. cerevisiae RPL19A-GFP strain, flow cytometry fluorescence, 3 h; at 10 µM; stronger effect = lower value
[2] = TOR pathway GLN3 branch reporter MEP2-GFP changes – S. cerevisiae, multiplex flow cytometry, primary screen (AID 1867;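 active means GFP response, as percent of the DMSO control, above the screen-wide mean plus 3 SD, about 139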;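 further: median GFP channel fluorescence of barcode-gated MEP2-GFP cells measured by flow cytometry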); conditions: S. cerevisiae MEP2-GFP strain, 3 h, at 10 µM, stronger effect = higher value
[3] = TOR pathway RTG branch CIT2 reporter changes – S. cerevisiae, GFP fusion, multiplex flow cytometry, primary screen (AID 1870;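 active means percent response above a set limit, the screen-wide mean plus 3 SD, cut at about 130% in these data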;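 further: barcoded CIT2-GFP strain pooled with four other GFP strains with rapamycin as positive control; median GFP fluorescence per well over plate mean of DMSO wells so 100% = DMSO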); conditions: S. cerevisiae CIT2-GFP expression, 3 h, at 10 µM, stronger effect = higher value
[4] = TOR pathway LAP4-GFP level changes – S. cerevisiae, multiplex flow cytometry, primary screen (AID 1873;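 active means GFP signal, as percent of the solvent control, above the screen mean plus 3 SD, about 149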); conditions: S. cerevisiae LAP4-GFP expression, 3 h, at 10 µM, stronger effect = higher value
[5] = yeast AGP1-GFP level changes, GLN3 branch – cell-based, multiplex flow cytometry, S. cerevisiae, primary screen (AID 1887;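 active means GFP signal above the screen-wide mean plus 3 SD, that is over about 124.5% of the solvent control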;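 further: AGP1-GFP fusion strain of S. cerevisiae within a five-strain barcoded multiplex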); conditions: 3 h, at 10 µM, stronger effect = higher value
[6] = reduced mouse 2C T cell binding to pMHC/ICAM-1 vesicles – MLPCN validation set, flow cytometry, LFA-1/ICAM-1 modulator project, pilot screen (AID 2523;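 active means response below a set limit, under 55% cells CD8-positive and vesicle-bound, and CD8 cells' 90th-percentile brightness under 279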;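 on vesicle binding response: mean PE anti-B7-1 fluorescence of CD8+ cells relative to row control; 100% = QL9-loaded vesicles with DMSO vehicle in the same plate row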); conditions: 2C mouse CD8+ T cells, at 7 µM, stronger effect = lower value; double positive events: measured here: CD8+/vesicle+ event percentage
[7] = target: Integrin beta-1 (Homo sapiens) + Integrin alpha-4 (Homo sapiens) (UniProt P13612+P05556); test: alpha4beta1 integrin LIBS antibody binding reduction – U937 cells, HUTS-21 mAb, flow cytometry, validation set, VLA-4 allosteric modulator project, pilot screen (AID 2674;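 active means inhibition above 50%, about 3 SD of the validation set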;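 further: antibody binding induced by the VLA-4 ligand LDV present at three times its Kd; 0% = LDV ligand with antibody and no compound and 100% = antibody without LDV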); conditions: HUTS-21 LIBS mAb binding, at 6.7 µM, stronger effect = higher value
Integrin beta-1 (Homo sapiens) + Integrin alpha-4 (Homo sapiens), sequence (P05556 whole entry, looked up): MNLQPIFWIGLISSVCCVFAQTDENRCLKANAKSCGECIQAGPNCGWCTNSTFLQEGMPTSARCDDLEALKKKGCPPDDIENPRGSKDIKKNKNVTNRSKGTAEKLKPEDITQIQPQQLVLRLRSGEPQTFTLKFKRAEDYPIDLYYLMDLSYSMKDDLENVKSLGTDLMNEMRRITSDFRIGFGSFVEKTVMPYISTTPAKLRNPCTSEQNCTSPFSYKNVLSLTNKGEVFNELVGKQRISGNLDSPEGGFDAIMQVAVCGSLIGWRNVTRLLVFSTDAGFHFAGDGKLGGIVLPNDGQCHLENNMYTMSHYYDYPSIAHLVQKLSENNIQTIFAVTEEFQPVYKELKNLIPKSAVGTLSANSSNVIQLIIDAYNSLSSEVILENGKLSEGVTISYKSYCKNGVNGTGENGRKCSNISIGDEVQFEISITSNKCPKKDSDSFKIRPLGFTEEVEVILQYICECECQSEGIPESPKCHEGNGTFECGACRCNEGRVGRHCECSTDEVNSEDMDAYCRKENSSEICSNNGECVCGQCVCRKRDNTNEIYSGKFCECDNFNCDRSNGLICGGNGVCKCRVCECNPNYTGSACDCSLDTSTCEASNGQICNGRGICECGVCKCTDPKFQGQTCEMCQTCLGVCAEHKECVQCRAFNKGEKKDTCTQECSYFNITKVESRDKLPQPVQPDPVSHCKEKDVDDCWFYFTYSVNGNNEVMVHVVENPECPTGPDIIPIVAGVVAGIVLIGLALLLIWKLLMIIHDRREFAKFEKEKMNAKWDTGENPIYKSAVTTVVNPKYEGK
Integrin beta-1 (Homo sapiens) + Integrin alpha-4 (Homo sapiens), sequence (P13612 whole entry, looked up): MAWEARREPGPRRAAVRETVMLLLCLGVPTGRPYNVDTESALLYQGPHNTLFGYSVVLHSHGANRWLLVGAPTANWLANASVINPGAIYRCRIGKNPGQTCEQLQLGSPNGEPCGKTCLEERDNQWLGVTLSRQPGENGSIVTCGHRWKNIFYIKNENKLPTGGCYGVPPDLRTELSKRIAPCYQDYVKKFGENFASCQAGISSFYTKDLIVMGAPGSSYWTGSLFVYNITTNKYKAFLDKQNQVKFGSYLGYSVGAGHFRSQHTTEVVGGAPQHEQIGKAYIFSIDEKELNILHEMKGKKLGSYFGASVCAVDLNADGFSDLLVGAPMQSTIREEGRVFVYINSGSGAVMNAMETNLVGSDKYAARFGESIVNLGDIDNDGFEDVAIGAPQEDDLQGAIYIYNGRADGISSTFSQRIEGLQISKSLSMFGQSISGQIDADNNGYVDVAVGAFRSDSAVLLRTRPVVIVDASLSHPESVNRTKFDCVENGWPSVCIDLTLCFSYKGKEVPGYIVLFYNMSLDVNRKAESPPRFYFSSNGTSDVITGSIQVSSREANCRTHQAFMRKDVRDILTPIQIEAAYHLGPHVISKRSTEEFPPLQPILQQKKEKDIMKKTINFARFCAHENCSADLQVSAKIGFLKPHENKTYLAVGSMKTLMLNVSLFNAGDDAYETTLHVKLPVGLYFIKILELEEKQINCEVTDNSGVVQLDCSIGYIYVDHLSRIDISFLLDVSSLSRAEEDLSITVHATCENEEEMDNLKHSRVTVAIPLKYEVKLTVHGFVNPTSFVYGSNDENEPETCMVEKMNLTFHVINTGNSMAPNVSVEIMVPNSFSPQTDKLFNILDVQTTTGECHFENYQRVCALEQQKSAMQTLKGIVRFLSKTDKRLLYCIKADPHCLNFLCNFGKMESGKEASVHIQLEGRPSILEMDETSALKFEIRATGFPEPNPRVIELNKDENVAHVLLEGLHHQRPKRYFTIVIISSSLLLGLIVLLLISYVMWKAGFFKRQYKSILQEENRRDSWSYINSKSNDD

[8] = calorie-restriction mimetic ROS inhibitors, yeast – validation compound set, pilot screen (AID 2706;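 active means superoxide response below 65% of plate, a cut near 3 SD across the whole screen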;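 further: yeast exposed to compound for one week at 30 degrees C before staining; 100% = mean of all compound wells on the same plate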); conditions: S. cerevisiae aging, superoxide DHE fluorescence; at 10 µM; stronger effect = lower value
[9] = target: Beta-adrenergic receptor kinase 1 (Homo sapiens) (UniProt P25098); test: GRK2 binders displacing RNA aptamer, biochemical, validation, human GRK2, bead flow cytometry (AID 488806;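 active means aptamer binding inhibition above 30%, about 3 SD of noise from non-fluorescent compounds; inactive means inhibition at or below 30%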); conditions: bead-bound GRK2, FAM-aptamer displacement, at 10 µM, stronger effect = higher value
Beta-adrenergic receptor kinase 1 (Homo sapiens), sequence (P25098 whole entry, looked up): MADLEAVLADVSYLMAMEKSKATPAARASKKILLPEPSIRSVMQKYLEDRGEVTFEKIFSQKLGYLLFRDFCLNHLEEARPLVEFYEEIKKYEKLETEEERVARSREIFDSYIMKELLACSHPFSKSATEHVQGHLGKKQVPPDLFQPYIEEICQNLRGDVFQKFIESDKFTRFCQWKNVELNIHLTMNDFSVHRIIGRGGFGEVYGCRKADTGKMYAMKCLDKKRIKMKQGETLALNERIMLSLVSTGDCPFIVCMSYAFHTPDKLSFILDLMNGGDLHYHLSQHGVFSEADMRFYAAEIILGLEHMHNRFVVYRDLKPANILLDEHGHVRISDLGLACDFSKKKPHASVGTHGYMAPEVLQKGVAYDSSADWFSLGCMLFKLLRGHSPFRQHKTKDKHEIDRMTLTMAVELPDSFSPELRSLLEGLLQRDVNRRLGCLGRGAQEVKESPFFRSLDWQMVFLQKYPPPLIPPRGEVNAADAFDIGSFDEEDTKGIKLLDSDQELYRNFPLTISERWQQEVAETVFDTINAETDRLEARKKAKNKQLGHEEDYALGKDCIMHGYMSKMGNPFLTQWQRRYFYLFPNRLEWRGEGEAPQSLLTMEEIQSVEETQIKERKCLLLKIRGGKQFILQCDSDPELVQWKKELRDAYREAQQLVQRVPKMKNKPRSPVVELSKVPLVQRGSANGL

[10] = target: Beta-2 adrenergic receptor (Homo sapiens) (UniProt P07550); test: agonist-induced loss of surface beta2AR – cell-based, FAP fluorogen, flow cytometry, validation set, pilot screen (AID 504459;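 active means percent response above 42, roughly 3 SD of non-fluorescent test compounds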;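 further: agonist-driven loss of surface beta2AR via internalization measured by FAP dye flow cytometry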); conditions: Am2.2-beta2AR cells, at 10 µM, stronger effect = higher value
Beta-2 adrenergic receptor (Homo sapiens), sequence (P07550 whole entry, looked up): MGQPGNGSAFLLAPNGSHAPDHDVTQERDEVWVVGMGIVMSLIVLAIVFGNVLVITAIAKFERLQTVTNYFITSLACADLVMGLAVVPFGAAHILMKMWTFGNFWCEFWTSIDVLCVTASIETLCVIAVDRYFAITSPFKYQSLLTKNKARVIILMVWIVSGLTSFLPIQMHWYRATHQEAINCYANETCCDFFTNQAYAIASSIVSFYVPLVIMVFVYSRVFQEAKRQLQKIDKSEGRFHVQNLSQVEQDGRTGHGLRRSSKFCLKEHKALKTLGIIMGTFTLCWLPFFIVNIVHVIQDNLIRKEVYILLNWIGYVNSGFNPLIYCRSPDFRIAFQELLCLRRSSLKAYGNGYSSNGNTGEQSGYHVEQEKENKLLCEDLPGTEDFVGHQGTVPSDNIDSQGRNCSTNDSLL

[11] = target: AP-2 complex subunit beta (Homo sapiens) (UniProt P63010); test: beta-arrestin/AP2 interaction blockers – biochemical, validation set, GST-AP2 beads, flow cytometry, pilot screen (AID 504541;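 active means inhibition above 54%, about 3 SD of non-fluorescent compounds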;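 further: AP2 carries R879A mutation and is captured from E. coli lysate; bead-bound FITC arrestin peptide fluorescence measuring arrestin peptide binding to AP2; 0% = DMSO wells and 100% = excess unlabeled arrestin peptide control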); conditions: FITC arrestin peptide, at 10 µM, stronger effect = higher value
AP-2 complex subunit beta (Homo sapiens), sequence (P63010 whole entry, looked up, one chain of several): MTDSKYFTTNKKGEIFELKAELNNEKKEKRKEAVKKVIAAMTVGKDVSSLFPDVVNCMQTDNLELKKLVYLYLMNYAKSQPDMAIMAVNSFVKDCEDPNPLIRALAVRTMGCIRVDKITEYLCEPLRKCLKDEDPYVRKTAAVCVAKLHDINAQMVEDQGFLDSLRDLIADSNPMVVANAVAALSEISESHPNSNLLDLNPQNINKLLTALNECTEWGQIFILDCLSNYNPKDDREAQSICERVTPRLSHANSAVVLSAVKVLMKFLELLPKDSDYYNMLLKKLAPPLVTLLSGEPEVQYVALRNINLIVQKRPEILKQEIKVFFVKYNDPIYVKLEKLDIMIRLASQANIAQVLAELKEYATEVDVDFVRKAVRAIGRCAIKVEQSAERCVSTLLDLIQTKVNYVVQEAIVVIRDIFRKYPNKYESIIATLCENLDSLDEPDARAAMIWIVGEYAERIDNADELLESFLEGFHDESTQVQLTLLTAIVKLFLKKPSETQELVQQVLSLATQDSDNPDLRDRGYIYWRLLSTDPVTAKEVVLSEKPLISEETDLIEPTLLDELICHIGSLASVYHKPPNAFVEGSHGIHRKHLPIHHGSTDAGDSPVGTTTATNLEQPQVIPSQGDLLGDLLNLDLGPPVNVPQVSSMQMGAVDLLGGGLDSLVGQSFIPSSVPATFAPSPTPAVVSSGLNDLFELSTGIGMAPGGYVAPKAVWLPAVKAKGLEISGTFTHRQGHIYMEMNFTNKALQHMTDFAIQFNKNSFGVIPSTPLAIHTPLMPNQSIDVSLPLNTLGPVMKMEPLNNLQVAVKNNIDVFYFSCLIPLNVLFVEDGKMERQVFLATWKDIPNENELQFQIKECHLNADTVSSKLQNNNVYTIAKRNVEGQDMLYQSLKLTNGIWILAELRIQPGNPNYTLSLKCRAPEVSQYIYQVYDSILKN

[12] = cytosolic pH regulators acting via V-ATPase – S. cerevisiae, pHLuorin, HTS validation (AID 504600; in the data active means response above about 15%;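 further: plate controls were DMSO for no effect and reference compound for full effect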); conditions: V-ATPase proton transport, at 10 µM, stronger effect = higher value
[13] = test system: anti-desmoglein-3 scFv antibody binding to human DSG3; test: blockers of pathogenic pemphigus antibody–desmoglein-3 binding – biochemical, validation compound set, bead-based, flow cytometry, pilot screen (AID 588368;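 active means binding below the plate cutoff, the plate median minus 3 SD, with a reading above zero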;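 further: signal is the median channel fluorescence of bead-bound GFP antibody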); conditions: Protein G beads, DSG3-Fc, scFv-GFP binding, at 10 µM, stronger effect = lower value
[14] = test system: Botulinum neurotoxin type F light chain protease (Clostridium botulinum); test: Clostridium botulinum type F light chain protease inhibitors, microsphere substrate cleavage, validation (AID 588459); conditions: multiplex microsphere protease substrate cleavage assay, flow cytometry; at 10 µM; stronger effect = higher value
[15] = target: Botulinum neurotoxin type A (Clostridium botulinum) (UniProt P0DPI0); test: BoNT/A light chain protease inhibitors, biochemical, multiplex microsphere flow cytometry, validation set (AID 588460); conditions: at 10 µM, stronger effect = higher value
[16] = target: Lethal factor (Bacillus anthracis) (UniProt P15917); test: Bacillus anthracis lethal factor inhibition, microsphere flow cytometry protease assay, validation at 10 µM (AID 588461); conditions: multiplex microsphere protease cleavage assay, stronger effect = higher value
Lethal factor (Bacillus anthracis), sequence (P15917 whole entry, looked up): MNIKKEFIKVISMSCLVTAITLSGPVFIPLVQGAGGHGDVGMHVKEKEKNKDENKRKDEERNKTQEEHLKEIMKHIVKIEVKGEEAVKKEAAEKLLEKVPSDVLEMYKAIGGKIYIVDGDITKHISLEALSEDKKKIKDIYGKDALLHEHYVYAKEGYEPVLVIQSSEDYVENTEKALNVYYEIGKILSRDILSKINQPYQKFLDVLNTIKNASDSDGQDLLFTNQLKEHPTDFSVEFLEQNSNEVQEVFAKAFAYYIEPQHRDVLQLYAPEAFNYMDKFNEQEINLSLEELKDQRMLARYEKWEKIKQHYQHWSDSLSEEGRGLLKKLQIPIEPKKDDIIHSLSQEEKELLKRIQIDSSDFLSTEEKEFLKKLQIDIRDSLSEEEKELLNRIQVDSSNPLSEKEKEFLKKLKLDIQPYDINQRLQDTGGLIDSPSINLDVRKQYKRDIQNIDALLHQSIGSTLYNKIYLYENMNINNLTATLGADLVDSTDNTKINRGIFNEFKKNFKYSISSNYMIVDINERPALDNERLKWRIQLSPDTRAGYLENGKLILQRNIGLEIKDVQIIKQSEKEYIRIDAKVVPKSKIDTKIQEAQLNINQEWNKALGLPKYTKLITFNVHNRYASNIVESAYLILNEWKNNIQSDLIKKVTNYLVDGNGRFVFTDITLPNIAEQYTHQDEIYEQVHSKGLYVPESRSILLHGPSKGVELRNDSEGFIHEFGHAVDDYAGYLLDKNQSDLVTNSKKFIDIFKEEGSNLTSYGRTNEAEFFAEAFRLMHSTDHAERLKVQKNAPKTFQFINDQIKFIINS

[17] = Nile Red efflux blockade in pump-expressing yeast – validation compound set, multiplex, phenotypic, pilot screen (AID 588506;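 active means efflux inhibition above 0.42, the validation set average plus 4 SD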;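 further: Nile Red retained in cells so higher fluorescence means more efflux inhibition; 0 = negative control wells and 1 = enniatin B 25 µM full block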); conditions: S. cerevisiae pump-expressing triplex, Nile Red efflux flow cytometry; at 10 µM; stronger effect = higher value
[18] = target: ATP-binding cassette sub-family B member 6 (Homo sapiens) (UniProt Q9NP58); test: blockers of ABCB6-driven porphyrin uptake – K562-ABCB6 cells, flow cytometry, validation set, pilot screen (AID 588550;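 active means inhibition above the screen-wide mean plus 3 SD, about 51%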;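 further: 0% = DMSO wells and 100% = benzethonium chloride 70 µM positive control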); conditions: K562-ABCB6 porphyrin accumulation, 1 h, at 10 µM, stronger effect = higher value
[19] = AML differentiation inducers, ER-HoxA9 marrow cells – cell-based, GFP/MAC1 double positive, flow cytometry, validation set, primary screen (AID 588685;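 active means differentiation response of at least 50%, scaled between solvent and reference control, from cells with both markers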;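 further: compound exposure lasts four days before antibody staining and flow analysis; 0% = DMSO wells and 100% = 5 µM fulvestrant positive control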); conditions: stronger effect = higher value

| Structure (SMILES) | percent of DMSO control GFP [1] | GFP response vs DMSO [2] | percent response of DMSO control [3] | GFP response vs DMSO [4] | GFP response, % of DMSO [5] | double positive events [6] [%] | vesicle binding response [6] | inhibition [7] | superoxide response (% of plate) [8] | aptamer binding inhibition [9] | response [10] | inhibition [11] | response [12] | binding (% of control) [13] | inhibition [14] | inhibition [15] | inhibition [16] | efflux inhibition (fraction of control) [17] | inhibition [18] | differentiation response [19] |
| --- | --- | --- | --- | --- | --- | --- | --- | --- | --- | --- | --- | --- | --- | --- | --- | --- | --- | --- | --- | --- |
| Cc1cc(OCc2cc(C(=O)O)oc2C)c2c3c(c(=O)oc2c1)CCCC3 | 104% (inactive) | 97.2% (inactive) | 114% (inactive) | 96.6% (inactive) | 101% (inactive) | 66.4 | 282% (inactive) | 7.85% (inactive) | 90.3% (inactive) | 4% (inactive) | -5.78% (inactive) | -4.24% (inactive) | -0.71% (inactive) | 97.1% (inactive) | -2% (inactive) | -0.5% (inactive) | -8.8% (inactive) | -0.01 (inactive) | 6% (inactive) | 6.11% (inactive) |
| Cc1cc2c(C(C)C)c(O)c(O)c(C=O)c2c(O)c1-c1c(C)cc2c(C(C)C)c(O)c(O)c(C=O)c2c1O | 107% (inactive) | 103% (inactive) | 97% (inactive) | 130% (inactive) | 112% (inactive) | 63.4 | 161% (inactive) | 11.7% (inactive) | 119% (inactive) | 5% (inactive) | -1.41% (inactive) | 14% (inactive) | 1.35% (inactive) | 64.8% (active) | 2.6% (inactive) | 0.9% (inactive) | -7.5% (inactive) | 0.25 (inactive) | -3% (inactive) | 16.7% (inactive) |
| CC[C@]12C=CCN3CCC4(c5cc(Br)c(OC)cc5N(C)C4[C@@](O)(C(=O)OC)[C@@H]1OC(C)=O)C32 (stereo not given in full) | 88.9% (inactive) | 130% (inactive) | 96.6% (inactive) | 84.2% (inactive) | 90.5% (inactive) | 48.2 | 18.6% (active) | 29.7% (inactive) | 95.7% (inactive) | 5% (inactive) | -10.3% (inactive) | -7.24% (inactive) | 5.2% (inactive) | 109% (inactive) | 2.5% (inactive) | 1.6% (inactive) | -5.6% (inactive) | 0.23 (inactive) | 10% (inactive) | 0% (inactive) |
| C[C@]12CCC(=O)C=C1CCC1C2CC[C@@]2(C)C1CC[C@@]2(O)CC#N (stereo not given in full) | 99.8% (inactive) | 105% (inactive) | 101% (inactive) | 90.7% (inactive) | 98% (inactive) | 71.1 | 961% (inactive) | 12% (inactive) | 95.6% (inactive) | 5% (inactive) | -3.28% (inactive) | -0.45% (inactive) | -1.52% (inactive) | 97.9% (inactive) | 3.3% (inactive) | -0.9% (inactive) | -2.6% (inactive) | -0.07 (inactive) | 8% (inactive) | 11% (inactive) |
| COc1ccc(CN2CC3CC(C2)c2cccc(=O)n2C3)cc1OC (stereo not given) | 105% (inactive) | 101% (inactive) | 95.4% (inactive) | 84.1% (inactive) | 95.1% (inactive) | 60.2 | 170% (inactive) | 14.1% (inactive) | 93% (inactive) | 0% (inactive) | 2.8% (inactive) | -0.56% (inactive) | 1% (inactive) | 100% (inactive) | 1.7% (inactive) | -1.2% (inactive) | -0.8% (inactive) | 0.39 (inactive) | 8% (inactive) | 4.15% (inactive) |
| CCn1c(O)c(C(=O)CC2NCCc3ccccc32)c(=O)n(CC)c1=S (stereo not given) | 95.2% (inactive) | 118% (inactive) | 97.7% (inactive) | 132% (inactive) | 101% (inactive) | 55.8 | 186% (inactive) | -7.25% (inactive) | 113% (inactive) | 1% (inactive) | 20.4% (inactive) | 5.21% (inactive) | 1.26% (inactive) | 102% (inactive) | 2.4% (inactive) | 1.1% (inactive) | -11.5% (inactive) | -0.03 (inactive) | -11% (inactive) | -15.2% (inactive) |
| CC(C)[N+](C)(CCC(C(N)=O)(c1ccccc1)c1ccccc1)C(C)C | 105% (inactive) | 107% (inactive) | 107% (inactive) | 99.1% (inactive) | 106% (inactive) | 61.6 | 144% (inactive) | 5.61% (inactive) | 110% (inactive) | 2% (inactive) | 9.5% (inactive) | -5.08% (inactive) | 0.78% (inactive) | 101% (inactive) | -5% (inactive) | -2.6% (inactive) | -9.4% (inactive) | -0.61 (inactive) | 21% (inactive) | -8.96% (inactive) |
| C[C@H]1OC[C@@H](C[N+](C)(C)C)O1 | 100% (inactive) | 98.7% (inactive) | 101% (inactive) | 92.6% (inactive) | 96.2% (inactive) | 62.3 | 144% (inactive) | -6.45% (inactive) | 95.3% (inactive) | 3% (inactive) | 2.48% (inactive) | 5.6% (inactive) | 4.51% (inactive) | 102% (inactive) | 0.4% (inactive) | 0.4% (inactive) | 4.6% (inactive) | -0.16 (inactive) | -2% (inactive) | -10.4% (inactive) |
